KKLEB cytotox – cytotoxicity in KKLEB CF airway cells, primary screen, cytotoxicity control for CF NF-kB inhibitor project, cell-based, uHTS, fluorescence assay plates. AID 602141, 2011. KKLEB CF airway cells viability, ATPlite luminescence, overnight; hits give low values; cells stimulated with P. aeruginosa culture filtrate. activity change (cytotoxicity), % at 5 µM. 0.36% of 360,000 active;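 active means corrected activity change at or below -50% at 5 µM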
Peg3 prom inh – Peg3 promoter-driven luciferase inhibitors, primary screen, cell-based, HeLa, luciferase luminescence. HeLa PEG-Prom luciferase reporter, overnight. inhibition, % at 20 µM. 1.7% of 360,000 active. AID 588405, 2011;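 active means inhibition of at least 50% at 20 µM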
Shn3 inh set2 – reduction of Shn3 3'UTR firefly luciferase signal, primary screen, Schnurri-3 inhibitor project, cell-based, Clone20 osteoblasts, set 2 | 0.52% of 360,000 active | AID 588674, 2011 | Clone20 osteoblast Shn3 3'UTR firefly luciferase, 24 h | inhibition, % at 12.5 µM;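 active means mean inhibition of at least 75% with every replicate also reaching 75%; inconclusive means mean inhibition at least 75% but some replicate below; inactive means mean inhibition below 75%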;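 further: 0% = median of neutral control wells and 100% = pilot-screen positive control compound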
HIF-2a block – HIF-2a reporter inhibitors, primary screen, luminescence, 786-0 RCC cells | 786-0 RCC cells HIF-2a reporter, luciferase luminescence, overnight | inhibition, % at 18.8 µM | 0.72% of 360,000 active | AID 624352, 2012;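 active means inhibition of the luminescence signal of 40% or more relative to plate controls, in a single-dose primary screen at 18.75 µM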
TRPM1 prom inh – inhibitors of MITF-dependent TRPM1 promoter reporter, primary screen, cell-based, SK-MEL-5, single point, luciferase. SK-MEL-5 TRPM1 promoter luciferase, 24 h. AID 488899, 2010. inhibition, % at 12.5 µM. 0.83% of 330,000 active;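 active means mean inhibition across replicates of 60% or more, whatever share of single replicates reaches that level; inconclusive means some that reach 60%, reason not given; inactive means mean inhibition across replicates below 60%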
CF NFkB inh – inhibitors of PAF-induced NF-kB signaling, primary screen, cell-based, GFP fluorescence, uHTS | KKLEB NF-kB-GFP reporter, GFP fluorescence overnight | inhibition, % at 5 µM | 0.86% of 360,000 active | AID 588850, 2011;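 active means at least 50% inhibition at 5 µM, scaled per plate between neutral and stimulator controls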;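 further: PAF is a Pseudomonas aeruginosa culture filtrate used as stimulus; plate controls were PAF-stimulated DMSO wells for no effect and unstimulated DMSO wells for full effect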
Numbers without * were called inactive; ? = inconclusive; · = not tested or not shown. Rows were chosen to be rich in hits. Some 2.8% of all compounds tested hit in one or more screens of this group.

SMILES	KKLEB cytotox	Peg3 prom inh	Shn3 inh set2	HIF-2a block	TRPM1 prom inh	CF NFkB inh
OC(CNCCc1ccc(C(F)(F)F)cc1)COc1ccc2ccccc2c1 (configuration not stated)	-12	101*	37	15	14	12
COc1cc2c(cc1NC(=O)C(Cl)Cl)-c1ccc(NC(=O)C(Cl)Cl)cc1C2	-14	96*	7	-60	74*	-10
CSc1ccccc1NC(=O)C1CCCN(S(C)(=O)=O)C1 (configuration not stated)	-6	0	-4	4	11	-9
CCOc1ccc2c(c1)-c1c(ssc1=S)C(C)(C)N2C(=O)c1ccco1	-12	31	14	17	43	53*
CC(C)(C)c1nc(NCCN2CCOCC2)c2nnn(Cc3ccccc3Cl)c2n1	-2	21	84*	16	22	26
COc1ccc(C[C@@H]2OC3(C=CC(=O)C=C3)O[C@H]2Cc2ccc(OC)cc2)cc1	-78*	103*	94*	87*	100*	85*
COc1ccc([N+](=O)[O-])cc1NC(=S)NC(NC(=O)C(c1ccccc1)c1ccccc1)C(Cl)(Cl)Cl (configuration not stated)	1	50*	45	-10	19	33
CCc1ccc(CNC(=O)C2CCCN(c3nnc(C)c4c(C)n(-c5ccccc5)nc34)C2)cc1 (configuration not stated)	-12	-41	42	3	66*	4
Cc1cnc(C)c(Nc2nc(C(N)Cc3ccc(C(F)(F)F)cc3)cs2)n1 (configuration not stated)	-12	108*	48	12	·	16
O=C(Nc1ccc(Br)c(C(F)(F)F)c1)c1ccc(C(F)(F)F)cc1	-69*	-48	-13	-274	·	65*
O=C(Nc1ccccc1Br)C1CCN(S(=O)(=O)c2cccs2)CC1	11	-10	-11	-4	-4	-5
CCCNC(=O)c1cc(C2CCCCN2C(=O)c2cccs2)on1 (configuration not stated)	-15	3	12	0	·	19
CC(=O)NC(c1cc(Cl)c2cccnc2c1O)C(C)C (configuration not stated)	-18	37	86*	15	29	23
CCC1Cc2[nH]c(=S)[nH]c(=O)c2C(c2ccc(Cl)cc2)O1 (configuration not stated)	-13	10	9	2	·	3
Cc1nc2ccccn2c1C(=O)N/N=C/c1ccc([N+](=O)[O-])o1	-2	15	26	-3	69*	-7
COc1ccccc1N(C)S(=O)(=O)c1ccc(C(=O)Nc2cccc(S(=O)(=O)N3CCOCC3)c2)cc1	20	50*	57	11	-7	3
CCN(CC)CC(O)Cn1c(C)c(-c2ccccc2)c2cc([N+](=O)[O-])ccc21 (configuration not stated)	-14	75*	-5	-8	-16	-2
COc1cccc2cc(C(=O)CS(=O)(=O)c3ccc(Cl)cc3)c(=O)oc12	-18	14	0	11	9	-7
Cc1nn(Cc2noc(C(=O)NC3CCC(C)CC3)n2)c(C)c1Br (configuration not stated)	4	4	90*	7	0	-1
Nc1cc(N)cc(C(=O)OCC(=O)Nc2cc(S(=O)(=O)N3CCCCC3)ccc2Cl)c1	6	13	12	11	5	7
COc1cccc(C(CNC(=O)C2CCN(C(=O)Nc3ccccc3)CC2)N(C)C)c1 (configuration not stated)	-3	-12	10	-24	-23	-5
COc1cc2c(cc1OC)C1CC(=O)C(CC(C)C)CN1CC2 (configuration not stated)	7	17	4	8	-1	-6
O=C(NC1CC1)c1ccc(-c2nc3ccccc3s2)s1	-66*	62*	76	47*	56	-13
CCCCn1c2nc3ccccc3nc2c2c(=O)n(C(C)CC)cnc21 (configuration not stated)	7	33	7	8	4	-5
CCOC(=O)c1c(S(=O)(=O)N2CCCC(C(=O)Nc3cccc(C)n3)C2)c(C)n(C)c1C (configuration not stated)	9	10	12	10	-2	-18
SMILES	KKLEB cytotox	Peg3 prom inh	Shn3 inh set2	HIF-2a block	TRPM1 prom inh	CF NFkB inh
CC1CC(C)(C)OC(C[N+]2(C)CCCCC2)O1 (configuration not stated)	1	12	9	14	8	10
O=C(COc1coc(CN2CCc3ccccc32)cc1=O)Nc1ccccc1	0	0	1	-10	2	-14
O=C(COC(=O)c1c(Cl)ccc(Cl)c1Cl)NCC1CCCO1 (configuration not stated)	-8	-1	4	-18	3	5
COc1ccc(N2C(=O)CC(Sc3nnnn3-c3ccc(F)cc3)C2=O)cc1 (configuration not stated)	-2	114*	73	0	22	27
NC(Cc1ccc(C(F)(F)F)cc1)c1csc(Nc2ccc(C(=O)c3ccccc3)cc2)n1 (configuration not stated)	-11	97*	37	-15	·	-6
Oc1ccc(/C=C/c2ccc3ccccc3n2)cc1	-40	46	68	26	70*	-87
CN(c1cccnc1)c1ncnc2[nH]ncc12	0	-9	6	9	-6	18
c1ccc(CN2CCC3CC2c2ccc(N4CCOCC4)cc23)cc1 (configuration not stated)	-12	-6	-1	0	·	14
CS(=O)(=O)N1CCN(c2ccc(NC(=O)c3ccc(-c4ccc(Cl)cc4)o3)cc2)CC1	2	29	3	4	-9	10
CCOC(=O)c1c(-c2ccccc2)oc2cc(CN(C)C)c(O)c(CN(C)C)c12	17	68*	94*	27	31	40
CCc1c(C)nc2c(-c3ccccc3)c(-c3ccccc3)[nH]n2c1=O	8	53*	2	8	3	-37
C=CCc1cc(C(=O)N2CCCCC2)ccc1O	-6	-6	28	12	3	51*
CCCCCCCCNc1ccccc1S(=O)(=O)NCc1ccccc1	-3	30	-2	11	2	28
COC(=O)Cc1ccc(OC2(C)CCN(Cc3csc4ccccc34)C2)cc1 (configuration not stated)	-1	2	28	14	·	6
Cc1cccc(NC(=O)Cn2nc(-c3ccco3)ccc2=O)c1C	14	-9	8	9	3	-2
C/C(=N\NC(=O)c1ccccc1NC(=O)c1ccc(Cl)cc1)c1ccncc1	-17	64*	-45	38	47	7
CCCc1cc(=O)n2[nH]cc(-c3ccc(Cl)cc3)c2n1	-12	57*	1	5	21	36
O=C(O)c1ccccc1Nc1cccc(C(F)(F)F)c1	-59*	1	-3	-13	-4	12
Oc1ccccc1Nc1nc(NCc2ccccc2)c2ccccc2n1	-31	19	89*	-24	3	2
